The text below walks through data of PubChem BioAssay.

Molecules are shown by their SMILES. Calls of active or inactive are those of the source.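 Rule for the calls: active = compounds killing one labelled cell type while sparing the other, by normalised counts and ratio limits, not self-fluorescent; inactive = the rest.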

One assay is described as follows: differential killing of epithelial or mesenchymal cells, primary screen, imaging, PC-3E GFP, TEM4-18 mCherry, co-culture (AID 1345086).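 For red/green cell ratio (normalised): normalised mesenchymal count divided by normalised epithelial count so high means epithelial killing.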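 Note: cells exposed to compound for 72 h before imaging.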 The conditions noted are these: imaging cell counts, at 1 µM, actives lie on both sides, counts scaled to control wells, 1 = unselective.
Take `CCC(CCC(C)[C@H]1CCC2C3CC=C4C[C@@H](O)CC[C@]4(C)C3CC[C@@]21C)C(C)C` (stereo not given in full): the red/green cell ratio (normalised) was 1.04 (inactive).

Regarding `COc1ccc(-c2cc(=O)c3c(O)cc(OC)cc3o2)cc1`, the red/green cell ratio (normalised) is 1.15 (inactive).

On to `Cc1nc(COP(=O)(O)O)cc(CN(CCN(CC(=O)O)Cc2cc(COP(=O)(O)O)nc(C)c2[O-])CC(=O)O)c1[O-].[Mn+2]`, for which the red/green cell ratio (normalised) is 0.88 (inactive).

`COc1c(F)c(F)cc2c(=O)c(C(=O)NO)cn(C3CC3)c12`: the red/green cell ratio (normalised) is 1.08 (inactive).

For `C[C@@H]1CC[C@@]23CCC4(C)[C@@](C=CC5[C@@]6(C)CCC(=O)C(C)(C)C6CC[C@]54C)(OC2=O)C3[C@H]1C` (stereo not given in full), the red/green cell ratio (normalised) was 1.03 (inactive).

Turning to `O=C1CCC[C@@H](N2C(=S)OC[C@H]2c2ccccc2)C1`, the red/green cell ratio (normalised) is 0.91 (inactive).

With `NCC1O[C@@H](OC2C(N)C[C@@H](N)C(O)[C@H]2OC2OC(CO)C(OC3OC(CN)[C@@H](O)C(O)[C@H]3N)C2O)C(N)[C@@H](O)C1O` (stereo not given in full), the red/green cell ratio (normalised) was 1.11 (inactive).

As to `COC(=O)c1ccc(C(CC(C)C)NC(C)=O)o1` (stereo not given), the red/green cell ratio (normalised) was 1 (inactive).

For the compound `c1ccc(OCC2CCNC2)cc1` (stereo not given), the red/green cell ratio (normalised) was 0.83 (inactive).

In the case of `Oc1ccc2ccccc2c1Oc1ccc2ccccc2c1`, the red/green cell ratio (normalised) was 0.92 (inactive).

Staying with this assay, now noted: imaging cell counts, measured here: epithelial PC-3E GFP cell survival, at 1 µM.
As to `CCC(CCC(C)[C@H]1CCC2C3CC=C4C[C@@H](O)CC[C@]4(C)C3CC[C@@]21C)C(C)C` (stereo not given in full), the normalised cell number is 1.04.

The compound `COc1ccc(-c2cc(=O)c3c(O)cc(OC)cc3o2)cc1` gave a normalised cell number of 1.08.

`Cc1nc(COP(=O)(O)O)cc(CN(CCN(CC(=O)O)Cc2cc(COP(=O)(O)O)nc(C)c2[O-])CC(=O)O)c1[O-].[Mn+2]` gave a normalised cell number of 1.27.

In the case of `COc1c(F)c(F)cc2c(=O)c(C(=O)NO)cn(C3CC3)c12`, the normalised cell number amounted to 0.97.

`C[C@@H]1CC[C@@]23CCC4(C)[C@@](C=CC5[C@@]6(C)CCC(=O)C(C)(C)C6CC[C@]54C)(OC2=O)C3[C@H]1C` (stereo not given in full): the normalised cell number is 0.95.

Consider `O=C1CCC[C@@H](N2C(=S)OC[C@H]2c2ccccc2)C1`, for which the normalised cell number turned out to be 1.1.

`NCC1O[C@@H](OC2C(N)C[C@@H](N)C(O)[C@H]2OC2OC(CO)C(OC3OC(CN)[C@@H](O)C(O)[C@H]3N)C2O)C(N)[C@@H](O)C1O` (stereo not given in full) yielded a normalised cell number of 0.9.

Regarding `COC(=O)c1ccc(C(CC(C)C)NC(C)=O)o1` (stereo not given), the normalised cell number is 1.11.

In the case of `c1ccc(OCC2CCNC2)cc1` (stereo not given), the normalised cell number turned out to be 1.17.

With `Oc1ccc2ccccc2c1Oc1ccc2ccccc2c1`, the normalised cell number worked out at 0.86.
